From PubChem BioAssay (NCI) come the findings set out here.

Assay [1] in a line: NCI Yeast Anticancer Drug Screen. Data for the rad50 strain (AID 155).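 Note: 0% = growth of vehicle-only cultures of the same strain.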 As to conditions: S. cerevisiae rad50 strain growth inhibition, active compounds read high. The method in brief:
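Readout: growth inhibition relative to vehicle-treated cultures. Compound exposure was carried out in a genetically defined yeast strain deficient in DNA damage repair.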

The nature of assay [2]: NCI Yeast Anticancer Drug Screen. Data for the mec2-1 strain (AID 157). As to conditions: S. cerevisiae mec2-1 strain, active compounds read high. The method in brief:
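Vehicle-treated cultures served as reference for growth inhibition of compound-exposed mec2-1 yeast.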

Assay [3] can be described thus: NCI Yeast Anticancer Drug Screen. Data for the sgs1 mgt1 strain (AID 161).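 Note: 0% = growth of cultures given vehicle only.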 The settings on record: S. cerevisiae sgs1 mgt1 strain, active compounds read high. The method in brief:
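Genetically altered yeast, compound exposure, growth inhibition relative to vehicle.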

Assay [4] is described as follows: NCI Yeast Anticancer Drug Screen. Data for the cln2 rad14 strain (AID 165).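 Note: 0% = growth equal to vehicle treated cultures.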 As to conditions: S. cerevisiae cln2 rad14 strain, active compounds read high. The method, boiled down:
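Each compound was tested on cln2 rad14 yeast. Inhibition of growth was calculated against vehicle-exposed controls.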

Assay [5] can be described thus: NCI Yeast Anticancer Drug Screen. Data for the bub3 strain (AID 167). The settings on record: S. cerevisiae bub3 mutant strain, active compounds read high. The method, boiled down:
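Readout: yeast growth inhibition, expressed relative to vehicle-only wells. The test organism is a mutant strain from a panel with lesions in DNA repair or checkpoint genes.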

Assay [6] in a line: NCI Yeast Anticancer Drug Screen. Data for the mlh1 rad18 strain (AID 175). As to conditions: S. cerevisiae mlh1 rad18 strain growth inhibition, active compounds read high. The method in brief: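 Vehicle-treated cultures served as the reference for growth inhibition in a yeast strain carrying DNA damage repair alterations exposed to each compound.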
Where [7] appears, read: at 5.0 µM (retest, dose inferred, filed as 0.5).
Setting [8] is: at 50.0 µM (retest, dose inferred, filed as 5.0).

Each structure is given as a SMILES string. About 79,000 compounds went through this panel and 15% of them were active in at least one assay; those are over-represented in the sample as a whole. A number with no mark means an inactive call. Calls of active or inactive are those of the source. Cut-off read from the data, not from the text of the source: active = growth inhibition above about 70%; inactive = the rest.

`COc1cc2c(c(O)c1C)C(=O)C(Cl)=CC2=O`: the growth inhibition in assay [1] (setting [7]) is 99% (active); in assay [1] (setting [8]), 99% (active); in assay [1] (at 50.0 µM), 99.1% (active); in assay [2] (setting [7]), 99% (active); in assay [2] (setting [8]) it was 99% (active); in assay [2] (at 50.0 µM), 99.2% (active). Further, the growth inhibition in assay [3] (setting [7]) is 99% (active); in assay [3] (setting [8]) it was 98% (active); in assay [3] (at 50.0 µM) it was 99.3% (active); in assay [4] (setting [7]) it was 98% (active); in assay [4] (setting [8]), 98% (active); in assay [4] (at 50.0 µM) it was 98.9% (active). Moreover, the growth inhibition in assay [5] (setting [7]) was 99% (active); in assay [5] (setting [8]), 99% (active); in assay [5] (at 50.0 µM), 99.2% (active); in assay [6] (setting [7]) it was 99% (active); in assay [6] (setting [8]) it was 99% (active); in assay [6] (at 50.0 µM), 99.2% (active).

As for `CCC[CH2][Sn]([Cl])([CH2]CCC)[S]/C(C#N)=N/N=C/c1ccc(N(C)C)cc1`, the growth inhibition in assay [1] (setting [7]) was 97% (active); in assay [1] (setting [8]), 98% (active); in assay [1] (at 50.0 µM), 98.2% (active); in assay [2] (setting [7]) it was 97% (active); in assay [2] (setting [8]), 98% (active); in assay [2] (at 50.0 µM) it was 98.8% (active). For the same molecule, the growth inhibition in assay [3] (setting [7]) was 97% (active); in assay [3] (setting [8]), 98% (active); in assay [3] (at 50.0 µM), 98.8% (active); in assay [4] (setting [7]) it was 99% (active); in assay [4] (setting [8]) it was 98% (active); in assay [4] (at 50.0 µM) it was 97.9% (active). Also, the growth inhibition in assay [5] (setting [7]) was 97% (active); in assay [5] (setting [8]), 98% (active); in assay [5] (at 50.0 µM), 98.8% (active); in assay [6] (setting [7]), 98% (active); in assay [6] (setting [8]) it was 97% (active); in assay [6] (at 50.0 µM) it was 98.7% (active).

Take `Nc1nc(-c2ccccn2)cc2c(Cl)cccc12`: the growth inhibition in assay [1] (setting [7]) is 12%; in assay [1] (setting [8]), 90% (active); in assay [1] (at 50.0 µM) it was -2.3%; in assay [2] (setting [7]), 23%; in assay [2] (setting [8]), 96% (active); in assay [2] (at 50.0 µM), -22.1%. The growth inhibition was 21% in assay [3] (setting [7]); 92% (active) in assay [3] (setting [8]); 11.7% in assay [3] (at 50.0 µM); 13% in assay [4] (setting [7]); 75% (active) in assay [4] (setting [8]); 3.7% in assay [4] (at 50.0 µM). Moreover, the growth inhibition in assay [5] (setting [7]) is -8%; in assay [5] (setting [8]) it was 91% (active); in assay [5] (at 50.0 µM), 17.6%; in assay [6] (setting [7]) it was 34%; in assay [6] (setting [8]), 96% (active); in assay [6] (at 50.0 µM), 8.75%.

As for `COC1=Nc2ccccc2S(=O)(=O)C=C1`, the growth inhibition in assay [1] (setting [7]) is 4%; in assay [1] (setting [8]), 87% (active); in assay [1] (at 50.0 µM) it was 98.2% (active); in assay [2] (setting [7]), 3%; in assay [2] (setting [8]), 79% (active); in assay [2] (at 50.0 µM), 98.5% (active). The growth inhibition is 2% in assay [3] (setting [7]); 89% (active) in assay [3] (setting [8]); 99.2% (active) in assay [3] (at 50.0 µM); 6% in assay [4] (setting [7]); 79% (active) in assay [4] (setting [8]); 95.8% (active) in assay [4] (at 50.0 µM). The growth inhibition in assay [5] (setting [7]) is 11%; in assay [5] (setting [8]) it was 98% (active); in assay [5] (at 50.0 µM), 98.7% (active); in assay [6] (setting [7]) it was 12%; in assay [6] (setting [8]) it was 94% (active); in assay [6] (at 50.0 µM), 98.3% (active).

Consider `CCN(CC)c1ccc(NC(C(=O)c2ccccc2)c2ccc3c(c2)OCO3)cc1` (stereo not given), for which the growth inhibition is -23% in assay [1] (setting [7]); -26% in assay [1] (setting [8]); 27.2% in assay [1] (at 50.0 µM); -3% in assay [2] (setting [7]); 5% in assay [2] (setting [8]); 32.7% in assay [2] (at 50.0 µM). Also, the growth inhibition in assay [3] (setting [7]) was -23%; in assay [3] (setting [8]), 14%; in assay [3] (at 50.0 µM), 46.1%; in assay [4] (setting [7]), -1%; in assay [4] (setting [8]), -10%; in assay [4] (at 50.0 µM), -8.35%. In addition, the growth inhibition in assay [5] (setting [7]) is 3%; in assay [5] (setting [8]) it was 14%; in assay [5] (at 50.0 µM), 25.9%; in assay [6] (setting [7]), -4%; in assay [6] (setting [8]) it was 12%; in assay [6] (at 50.0 µM), 42.5%.

For `Cc1ccccc1SCc1nc2ccccc2c(C)[n+]1[O-]`, the growth inhibition was -3% in assay [1] (setting [7]); 73% (active) in assay [1] (setting [8]); 35.5% in assay [1] (at 50.0 µM); 4% in assay [2] (setting [7]); 63% in assay [2] (setting [8]); 45.2% in assay [2] (at 50.0 µM). Also, the growth inhibition was 9% in assay [3] (setting [7]); 68% in assay [3] (setting [8]); 58.7% in assay [3] (at 50.0 µM); -1% in assay [4] (setting [7]); 44% in assay [4] (setting [8]); 35% in assay [4] (at 50.0 µM). The growth inhibition in assay [5] (setting [7]) is -1%; in assay [5] (setting [8]) it was 69%; in assay [5] (at 50.0 µM), 59%; in assay [6] (setting [7]), 42%; in assay [6] (setting [8]) it was 89% (active); in assay [6] (at 50.0 µM), 59.9%.

`Sc1ccccc1C1N(Cc2ccc(Cl)cc2)CCCN1Cc1ccc(Cl)cc1`: the growth inhibition in assay [1] (setting [7]) is 98% (active); in assay [1] (setting [8]), 42%; in assay [1] (at 50.0 µM), 79.2% (active); in assay [2] (setting [7]) it was 100% (active); in assay [2] (setting [8]) it was 69%; in assay [2] (at 50.0 µM), 55.6%. Moreover, the growth inhibition in assay [3] (setting [7]) was 99% (active); in assay [3] (setting [8]), 84% (active); in assay [3] (at 50.0 µM), 86.8% (active); in assay [4] (setting [7]), 99% (active); in assay [4] (setting [8]), 39%; in assay [4] (at 50.0 µM), 64%. Also, the growth inhibition in assay [5] (setting [7]) is 99% (active); in assay [5] (setting [8]), 63%; in assay [5] (at 50.0 µM) it was 81.8% (active); in assay [6] (setting [7]), 99% (active); in assay [6] (setting [8]), 73% (active); in assay [6] (at 50.0 µM), 79.6% (active).

In the case of `CCCCCCc1cc(C(=O)N/N=C\c2cccc([N+](=O)[O-])c2)c2ccccc2n1`, the growth inhibition was 0% in assay [1] (setting [7]); -7% in assay [1] (setting [8]); -40.9% in assay [1] (at 50.0 µM); -1% in assay [2] (setting [7]); -2% in assay [2] (setting [8]); -9.2% in assay [2] (at 50.0 µM). The growth inhibition is 2% in assay [3] (setting [7]); 7% in assay [3] (setting [8]); -19.9% in assay [3] (at 50.0 µM); -5% in assay [4] (setting [7]); -17% in assay [4] (setting [8]); 41% in assay [4] (at 50.0 µM). In addition, the growth inhibition in assay [5] (setting [7]) is 0%; in assay [5] (setting [8]) it was 5%; in assay [5] (at 50.0 µM), 1.45%; in assay [6] (setting [7]) it was 0%; in assay [6] (setting [8]), -7%; in assay [6] (at 50.0 µM) it was -9.4%.

Take `O=C(O)c1ccc(C(O)(c2ccccc2)c2ccccc2)cc1`: the growth inhibition in assay [1] (setting [7]) was -9%; in assay [1] (setting [8]), 65%; in assay [1] (at 50.0 µM), 63.4%; in assay [2] (setting [7]) it was 11%; in assay [2] (setting [8]), 95% (active); in assay [2] (at 50.0 µM), 86% (active). Moreover, the growth inhibition was -9% in assay [3] (setting [7]); 90% (active) in assay [3] (setting [8]); 98% (active) in assay [3] (at 50.0 µM); -1% in assay [4] (setting [7]); 90% (active) in assay [4] (setting [8]); 82.3% (active) in assay [4] (at 50.0 µM). Besides, the growth inhibition in assay [5] (setting [7]) is -3%; in assay [5] (setting [8]), 97% (active); in assay [5] (at 50.0 µM) it was 77.7% (active); in assay [6] (setting [7]), 3%; in assay [6] (setting [8]) it was 93% (active); in assay [6] (at 50.0 µM) it was 96.4% (active).

As to `CCOc1ccccc1/C=C1\C=Nc2ccccc21`, the growth inhibition in assay [1] (setting [7]) is 6%; in assay [1] (setting [8]) it was -16%; in assay [1] (at 50.0 µM), 11.8%; in assay [2] (setting [7]), -16%; in assay [2] (setting [8]), 8%; in assay [2] (at 50.0 µM) it was 16.1%. Besides, the growth inhibition is -6% in assay [3] (setting [7]); 0% in assay [3] (setting [8]); 16.2% in assay [3] (at 50.0 µM); 25% in assay [4] (setting [7]); 16% in assay [4] (setting [8]); 7.65% in assay [4] (at 50.0 µM). The growth inhibition in assay [5] (setting [7]) was 8%; in assay [5] (setting [8]), 15%; in assay [5] (at 50.0 µM), 24.7%; in assay [6] (setting [7]), -10%; in assay [6] (setting [8]), -17%; in assay [6] (at 50.0 µM) it was 6.35%.
